About 79,000 compounds went through this panel and 15% of them were active in at least one assay; those are over-represented in the sample as a whole. A number with no mark means an inactive call. The source made the active and inactive calls. Cut-off read from the data, not from the text of the source: active = growth inhibition above about 70%; inactive = the rest.
Test: NCI Yeast Anticancer Drug Screen. Data for the rad50EPP+ strain (AID 151);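 note: 0% = growth of vehicle-treated control cultures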
Details: S. cerevisiae rad50 mutant strain, at 11.0 µM, hits give high values
Summary of the method: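 Strain rad50EPP+; compound exposure; % growth inhibition vs vehicle.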

Row | SMILES | growth inhibition
1 | O=CC=C(c1ccccc1)c1ccccc1 | 26%
2 | FC(F)(F)c1nc2nc(Cl)c(Cl)nc2n1CCCN1CCOCC1 | 6%
3 | BrCC[P+](c1ccccc1)(c1ccccc1)c1ccccc1 | 19%
4 | N#CSc1ccc(S(N)(=O)=O)cc1 | -91%
5 | O=[N+]([O-])c1ccc2nc3ccccc3cc2c1 | 85% (active)
6 | O=C(NC(Nc1ccc(F)c(Cl)c1)(C(F)(F)F)C(F)(F)F)C(C(F)(F)F)C(F)(F)F | -25%
7 | O=C(/C=C\c1ccc(Cl)cc1Cl)c1cccs1 | 47%
8 | O=C(NCCCCNCCCNC(=O)c1cc(-c2ccccc2)nc2ccccc12)c1cc(-c2ccccc2)nc2ccccc12 | 12%
9 | NC(=NCc1ccccc1)N/N=C\c1ccnc2ccccc12 | 1%
10 | CCCCN(CCCC)CCSc1ccc(Cl)cc1 | 13%
11 | COc1cc(C2C3=C(COC3=O)Oc3cc4c(cc32)OCO4)ccc1O (centres undefined) | -3%
12 | C#CCCCc1ccccc1 | -55%
13 | CCc1ccc(NS(=O)(=O)c2ccccc2)c([N+](=O)[O-])c1 | 36%
14 | COc1ccc(C2c3cc4c(cc3OC(C)(O)C2C)OCO4)c(OC)c1 (centres undefined) | 12%
15 | COC(=O)c1ccc(CCC2=CC(=O)C(Br)=CC2=O)cc1 | 42%
16 | NNC(=O)CCc1ccc2ccc3ccccc3c2c1 | 15%
17 | Cn1c2ccccc2c(=O)c2cc(NC(=O)CCCCC(=O)Nc3ccc4c(c3)c(=O)c3ccccc3n4C)ccc21 | 14%
18 | CC(CC(C)(C)[N+](C)(C)C)[N+](C)(C)C (centres undefined) | 1%
19 | CC1CCN(CCC(=O)c2ccc(Cl)cc2)CC1 | -1%
20 | CCCCCCCCCCCCCCC(C(=O)[O-])[n+]1ccccc1 (centres undefined) | 4%

Row | SMILES | growth inhibition
21 | CNC1C(OC2C(OC3C(O)C(O)C(N=C(N)N)C(O)C3N=C(N)N)OC(C)C2(O)CO)OC(CO)C(O)C1O (centres undefined) | -2%
22 | O=C(O)c1ccccc1-c1ccccc1C(=O)Nc1ccc2c(c1)Cc1ccccc1-2 | 3%
23 | O=[N+]([O-])c1cccc2nc3ccccc3c(NCCCN3CCOCC3)c12 | 76% (active)
24 | C=CC(C)(O)CCC1C(=C)C(O)CC2C(C)(C)CCCC12C (centres undefined) | 12%
25 | CN1c2ccc(Cl)cc2C(=O)NC1c1ccc([N+](=O)[O-])s1 (centres undefined) | 18%
26 | [O-][n+]1c2ccc(O)cc2nc2ccc(Br)cc21 | 55%
27 | O=C1c2ccccc2-c2nc3ccccc3nc21 | 79% (active)
28 | CCCCN1C(=O)N(c2ccc(OCC)cc2)C2N(CCCC)C1C(C)(C)C2(C)C (centres undefined) | 7%
29 | CO[C@H]1C[C@](C)(O)Cc2cc3c(c(O)c21)C(=O)c1c(O)cc2c(c1C3=O)O[C@@H]1O[C@@]2(C)[C@H](O)[C@@H](N(C)C)[C@@H]1O | -9%
30 | COc1cc2c(cc1[N+](=O)[O-])C(=O)C(Br)(Br)CCC2 | 99% (active)
31 | O=C1OC(CCl)CN1/N=C/c1ccc([N+](=O)[O-])o1 (centres undefined) | 14%
32 | CN(C)CCOc1ccc2c(c1)C/C(=C/c1ncc([N+](=O)[O-])n1C)C2=O | 10%
33 | CCCCCCCCCCCCCCCCCCN(C)CC(COP(=O)([O-])OCC[N+](C)(C)C)OC (centres undefined) | 98% (active)
34 | CC(C)c1ccccc1NC(=O)/C(Cl)=C(\Cl)C(=O)O | 7%
35 | O=[N+]([O-])C(=C(Sc1ccccc1)Sc1ccccc1)C(Cl)=C(Cl)Cl | 36%
36 | C(=C\c1ccccc1)/COc1ccccc1C(N1CCOCC1)n1nc2ccccc2n1 (centres undefined) | 25%
37 | O=C1C(Nc2ccccc2)=C(Oc2ccccc2)C(=O)c2ccccc21 | 28%
38 | CCN(CC)CCN1C(=O)c2cccc3cc(OC)cc(c23)C1=O | 60%
39 | CN(C)Cc1cc(N=Nc2ccc(Cl)cc2)cc(CN(C)C)c1O | 15%

Reference: PubChem BioAssay (NCI)
